Measurements published in ChEMBL document CHEMBL3988442, “University of Dundee, Small-Polar-MMV Screening Library” (2021).
The whole screen tested about 69,000 compounds, of which about 420 (0.61%) showed an effect of 50% or more. Many of the other results were omitted from the sample, so strong results are more common in it than they were.

Biological target: T1, Histidine--tRNA ligase (Leishmania infantum) (UniProt A4I591)
T1 sequence (whole entry): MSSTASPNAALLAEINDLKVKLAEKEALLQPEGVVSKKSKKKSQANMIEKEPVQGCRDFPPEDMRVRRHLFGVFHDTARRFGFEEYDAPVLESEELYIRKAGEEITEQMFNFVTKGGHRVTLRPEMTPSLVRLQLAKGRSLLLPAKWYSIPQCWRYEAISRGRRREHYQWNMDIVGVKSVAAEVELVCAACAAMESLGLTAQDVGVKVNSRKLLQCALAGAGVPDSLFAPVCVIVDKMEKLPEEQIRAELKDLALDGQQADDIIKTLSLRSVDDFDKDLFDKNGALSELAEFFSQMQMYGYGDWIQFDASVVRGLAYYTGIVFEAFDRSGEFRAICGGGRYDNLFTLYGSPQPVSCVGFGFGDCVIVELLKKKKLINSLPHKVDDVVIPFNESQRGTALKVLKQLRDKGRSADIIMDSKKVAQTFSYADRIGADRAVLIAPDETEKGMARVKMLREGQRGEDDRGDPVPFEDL
Assay: Leishmania infantum Histidine tRNA synthetase (LdHisRS)
Assay type: functional
Set-up: scale not given: in the data most compounds retested in dose-response had high values
Conditions: 30 µM

SMILES	Percent Effect [%]
Cn1cc(NS(=O)(=O)c2ccc(C(F)(F)F)cc2)ccc1=O	38.2
COCc1nc(CN2CCOC(CNc3cccnn3)C2)cs1 (stereo not given)	35.1
Cc1cccc(C)c1-c1cc(NCCO)nc2[nH]ccc12	10
COc1ccc(-c2nc(CCNCc3ccncc3)co2)cc1	24.5
COc1cccc(OCC(=O)Nc2cc(C)cnc2OC)c1	-3.17
CC(C(=O)Nc1nccs1)N1CCc2nn(C)c(=O)cc2C1 (stereo not given)	23.2
CC(Cn1cccn1)NC(=O)C1=Cc2ccccc2OC1 (stereo not given)	16
Cc1cccc(=O)n1CCCNc1nc(N(C)C)nc2c1CCNC2	35.3
CN(c1cccnn1)[C@@H]1CC[C@@H]2CN(Cc3cccc(C(=O)O)c3)C[C@@H]21	5.63
CC(C)[C@H](NS(C)(=O)=O)C(=O)NCc1cc(-c2ccco2)n[nH]1	54.3
O=C(c1ccco1)N1CCO[C@@H]2CN(c3ccccn3)CC[C@@H]2C1	17.5
O=C(NCc1cnn2cccnc12)c1cccc(CC2CCNCC2)c1	60
CCC1CN(CCC(=O)N(C)C)CCN1CCOC (stereo not given)	50
Cc1ccoc1C(=O)N1C[C@H](OCC2CC2)[C@H]2OCCC[C@H]21	2.65
O=C(O)C1c2nc[nH]c2CCN1Cc1ccc(-c2ccccc2)s1 (stereo not given)	28.8
CC(=O)N1CCN(c2ccccc2CNc2cncc(C)c2)CC1	11
N#Cc1c(SCCN2CCCCCC2)sc2c(O)cc(O)nc12	24.7
O=C(c1cscn1)N1CC[C@@H]2[C@@H]1CCN2CC1CCOC1 (stereo not given in full)	13.2
Cc1ccc(N2C[C@H]3OCC[C@H]3[C@H](C(=O)NC3CCC3)C2)nn1	11.8
CN(C)S(=O)(=O)N1C[C@@H]2CC[C@H](C1)N(CCC(=O)NCc1ccco1)C2	13.6
CCSc1ccc(NC(=O)N2CCCC2c2ccncc2)cn1 (stereo not given)	1.65
Cn1cc(NC(=O)N2CCC2c2ccccc2)ccc1=O (stereo not given)	108

SMILES	Percent Effect [%]
COc1ncccc1CN1C[C@@H]2COC[C@]2(COc2ccccn2)C1	7.69
O=C1C[C@H]2[C@@H](CCN2C(=O)Cc2ccccc2)N1Cc1cccnc1	9.62
CN(C)S(=O)(=O)N1C[C@H]2C[C@H](C(=O)NCc3ccccc3)[C@@H](C1)O2	3.64
O=C(c1ccco1)N1C[C@@H]2[C@@H](C1)OCC(=O)N2Cc1cccnc1	20.4
Cc1ccc(C)c(OC(C)C(=O)Nc2cccnc2)c1 (stereo not given)	0
CCCn1nc2c(cc1=O)CN(CCS(C)(=O)=O)CC2	40.5
Cc1nc([C@@H]2C[C@@H]3CCN(C(=O)Cc4cccc(F)c4)C[C@H]3O2)no1	9.09
COc1ncc(-c2cc(-c3ccn(C)c3)nc(N)c2C#N)cn1	35.4
Cc1ccc(S(=O)(=O)Nc2ccc(-n3cccc3C(=O)O)c(C)c2)cc1	6.25
Cc1cc(C(=O)NCC(F)(F)F)c2c(C3CCNCC3)noc2n1	19.3
COc1ccccc1-n1cc(CN2CCN(C)[C@@H]3CS(=O)(=O)C[C@@H]32)cn1	17.1
Cn1cc(NC(=O)Nc2cccc3cccnc23)ccc1=O	114
CC(C)NC(=O)[C@@H]1C[C@@H]2CCN(Cc3ccoc3)C[C@H]2O1	17.3
COc1cc(C)ccc1OCCN1CC[C@@]2(O)CCNC[C@H]2C1	12.3
COCCC(=O)N1C[C@@H]2COC[C@]2(COCc2cccnc2)C1	10.7
COCCOC(=O)N1CCN2C[C@@H](CO)[C@H](c3ccccc3)[C@H]2C1	2.04
CC(C)(C)C(=O)N1CC[C@H]2NC(=O)N(c3ccc(F)cc3)C(=O)[C@H]21	19.4
Cc1csc(CN2CC[C@H]3C[C@@H](c4noc(C)n4)O[C@@H]3C2)n1	12.9
O=C1[C@H]2CN(S(=O)(=O)c3cccs3)C[C@H]2CN1CC1CC1	21.4
CS(=O)(=O)CC(=O)N1C[C@@H]2COC[C@]2(c2nnc(C3CC3)o2)C1	15.1
Cc1noc([C@]23COC[C@H]2CN(C(=O)Cc2ccsc2)C3)n1	9.91
Cc1nc([C@H]2C[C@H]3CN(C(=O)c4cc(C)c(C)s4)CC[C@@H]3O2)no1	20.6

SMILES	Percent Effect [%]
CCCn1nc2c(cc1=O)CN(Cc1c(C)noc1C)CC2	27.3
CC(=O)N1[C@H](CN(C)C)C[C@@H]2CN(C(=O)c3ccsc3)CC[C@@H]21	15.4
COCCOCCNc1cncc(Br)c1	45.5
Cn1cc(NC(=O)N2CCN(Cc3cscn3)CC2)ccc1=O	74.8
C1CC(CN2C[C@H]3CC[C@@H]2CN(Cc2noc(C4CCCC4)n2)C3)C1	8.51
Cc1ccnc(C(=O)N2C[C@@H]3CN(S(C)(=O)=O)CCO[C@@H]3C2)c1	8.77
CN(C)C(=O)CN1C[C@@H]2CC[C@H](C1)N(Cc1cc(F)ccc1F)C2	1.91
COc1ccc(N2Cc3nc(N)ncc3C2=O)cc1	0
O=C(CO)N1CCC(F)(F)C2(CCN(c3ccccc3)C2)C1 (stereo not given)	23.1
CNc1cc(-c2ccc(COCCN)cc2)c2cc[nH]c2n1	20.5
Cc1ccc(OCC(=O)N2C[C@@H]3CN(C)CCO[C@@H]3C2)cc1	5.17
Cc1noc(C)c1C(=O)N1CCC(Nc2cccnn2)CC1	60.5
Cn1nc2c(cc1=O)CN(CCN1CCCC1=O)CC2	4.39
O=C1N(Cc2ccccn2)C[C@H]2CN(S(=O)(=O)c3ccccc3)CCN12	24.3
O=C1NC[C@@]2(C(=O)O)CN(Cc3ccc(Oc4ccccc4)cc3)C[C@@H]12	12.1
CN1CCO[C@@H]2CN(C(=O)NCc3ccccc3)CC[C@@H]2C1	4.54
CC(C)c1nnc2n1CCN(C(=O)c1ccc(Cn3cccc3)cc1)C2	14.9
O=C1[C@H]2CN(CC3CCOCC3)C[C@H]2CN1c1ccsc1	8
CC1CCN(S(=O)(=O)c2cccn(CC(=O)N3CCOCC3)c2=O)CC1	-7.77
CC(CNC(=O)c1cnccn1)Oc1ccc(F)cc1 (stereo not given)	5.31
Cn1ccc(CS(=O)(=O)Cc2cccc(F)c2)cc1=O	18.8
COCC(=O)N1CC[C@H]2O[C@@H](C)C[C@H]2C1	12

SMILES	Percent Effect [%]
Cc1ccc(CNC(C)(C)c2noc(C(C)(C)C)n2)o1	27.1
CN(C)CCn1c(=O)oc2ccc(NC(=O)N3CCCCCC3)cc21	59.8
Cn1cnc(S(=O)(=O)N2CCO[C@H]3[C@@H](OCC4CC4)CC[C@@H]32)c1	-5.26
Cc1cccc(CN2C[C@@H]3OCCN(CC(=O)N(C)C)[C@@H]3C2)c1	13.5
c1coc(-c2[nH]c3ncccc3c2CN2CCCOCC2)c1	30.4
COc1ccc(C2CC(=O)Nc3nc(N4CCOCC4)sc32)c(OC)c1 (stereo not given)	115
CCO[C@H]1CC[C@H]2[C@@H]1OCCN2C(=O)COc1ccccc1	19.1
CCC1=NOC(CNCc2cnc(-c3ccccc3C)s2)C1 (stereo not given)	61.7
Cc1nc(CN2C(=O)CC[C@@H]3[C@H]2CCN3C2CCOCC2)cs1	9.57
O=C(c1ccco1)N1CC[C@H]2[C@H]1CCN2CC1CCOCC1	6.57
O=C(NCc1ccco1)[C@@]12CCO[C@@H]1CCN(CC1CCOCC1)C2	20
FC1(F)CCN(Cc2cccnc2)CC12CCN(c1ccccc1)C2 (stereo not given)	57.3
CN(Cc1cccnc1)c1nccc(N2CCN[C@H]3CS(=O)(=O)C[C@H]32)n1	12.9
CN(C)CCCN(C)c1nccc(N2CCN[C@H]3CS(=O)(=O)C[C@H]32)n1	12.9
FC(F)(F)c1ccc(-c2cc(NC3CCNCC3)nc3[nH]ccc23)nc1	63.9
Cc1c(CN2CCCCC2)c(O)n(CCO)c(=O)c1C#N	55.9
O=C(O)C1c2nc[nH]c2CCN1Cc1ccccc1-c1ccccc1 (stereo not given)	28.8
Cc1csc([C@@H]2C[C@@H]3CCN(C(=O)c4cc(C)on4)C[C@H]3O2)n1	18.4
O=C(c1ccccn1)N1C[C@H]2CCC[C@@]2(COCC2CCOCC2)C1	10.1
Cn1nc2c(cc1=O)CN(c1ncnc3sccc13)CC2	100
Cc1oc(C)c(C(=O)N2CCN(Cc3cscn3)CC2)c1C	13.3
CC(C)Oc1cccc(CN(C)C(=O)Nc2cccn(C)c2=O)c1	13.9

SMILES	Percent Effect [%]
C[C@H](NS(C)(=O)=O)C(=O)NCc1cc(-c2ccco2)n[nH]1	51.4
c1ccc2sc(N3CCN(c4ncnc5c4CCC5)CC3)nc2c1	14.3
O=C1CC[C@H]2CN(c3ncc(F)cn3)CC[C@H]2N1CCc1ccccn1	4.84
CCN(CC)[C@H]1COC[C@@H]2CN(Cc3cnn(C)c3)C[C@@H]21	15.8
O=C1CO[C@H]2CN(Cc3ccc(F)c(F)c3)C[C@H]2N1	1.35
COc1nccnc1-c1cc(NC2CCCC2)nc2[nH]ccc12	6.38
CN(Cc1ccco1)C[C@H]1OC[C@@H]2CCN(Cc3cccnc3)C[C@@H]21	13.2
COCCN1CCCn2cnc(CN(C)C(C)C)c2C1	30
O=C([C@H]1C[C@@H]2CCN(c3cccc(F)c3)C[C@H]2O1)N1CCCCO1	22.2
Cc1ccccc1CC(C)(C)NC(=O)c1cccc(OCC(N)=O)c1	50.6
Cn1cccc(NC(=O)N2CCC(COCc3ccccc3)C2)c1=O (stereo not given)	108
O=C(Cc1csc(-c2ccco2)n1)N1CCN(c2nccs2)CC1	20
CC/N=c1/c(NC(=O)NCCOC)c(O)oc2ccccc12	12.4
O=C(CC1CC1)N1C[C@@H]2CN(c3ccccc3)C(=O)[C@@H]2C1	21.1
O=C(c1ccnnc1)N1C[C@@H](OCC2CCOCC2)[C@H]2OCCC[C@H]21	11.8
COCCn1cc(NCc2cn(C)nc2-c2ccncc2)cn1	51.8
CNc1nc2c(s1)C(c1ccccc1F)CC(=O)N2 (stereo not given)	70
O=C1CCCC2=C1C(c1cccc(F)c1F)Nc1nonc1N2 (stereo not given)	6.25
COc1cccc(CNCc2ccnc(N3CCOCC3)c2)c1OC	7.14
OCCNc1cc(-c2nccnc2N2CCCC2)c2cc[nH]c2n1	62.8
CCCOCC1CCN(C(=O)Cn2cccc(OC)c2=O)C1 (stereo not given)	97.4
CS(=O)(=O)CCC(=O)N1C[C@@H]2CC[C@H](C1)N(Cc1ccccn1)C2=O	18
